Reference: PubChem BioAssay (NCI)
About 83,000 compounds went through this panel and 20% of them were active in at least one assay; those are over-represented in the sample as a whole.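 Single-dose data. Exposure time 48 hours. Values below 10 considered active.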 Activity calls are given as the source filed them.

These compounds were tested on HL-60(TB) leukemia (assay: NCI-60 one-dose screen, 48 h (100 = growth as untreated, 0 = no growth, -100 = all killed)). Details: 10 µM unless noted.
With Fc1ccc(NCCS)cc1 the growth was 100% (inactive).
In the case of CCc1ccc(CCC(=O)Nc2ncc(Cc3cc(Cl)ccc3Cl)s2)o1, the growth is reported as -44.5% (active).
In the case of Cn1cc(-c2csc(-c3cn(CCN)c4ccc(F)cc34)n2)c2cccnc21, the growth is reported as 47.1% (inactive).
With C/C(=N\Nc1ccccc1)c1ccc(NC2=CC(=O)c3ccccc3C2=O)cc1 the growth was 80.6% (inactive).
For COCCOc1cc2ncnc(N3CCN(c4cc(S(C)(=O)=O)c(C)cc4Cl)CC3)c2cc1OCCOC, the growth was 97.4% (inactive).
In the case of CCNC(=O)Oc1ccc(/C(=C(\C)c2ccccc2)c2ccc(OCCN(CC)CC)cc2)cc1, the growth is reported as 52.5% (inactive).
CN(C)S(=O)(=O)n1cnc([C@@H]2[C@@H]3C(=O)OC[C@@H]3C[C@]23N=CN(Cc2ccccc2)C3=O)c1 was tested, and the growth was 123% (inactive).
In the case of CC1(C)C=CC[C@]2(C)[C@H]3CC[C@@H]4[C@H]5[C@H](C(=O)/C=C/c6cccnc6)CC[C@]5(CO)CC[C@@]4(C)[C@]3(C)CC[C@@H]12, the growth is reported as -29.2% (active).
In the case of O=C(/C=C/c1ccc(Cl)nc1)c1ccc(Cl)cc1Cl, the growth is reported as 67.4% (inactive).
In the case of ClC1=C(Cl)C(=C2C(Cl)=C(Cl)C(Cl)=C2Cl)C(Cl)=C1Cl, the growth is reported as 77.7% (inactive).
For Brc1ccc2c(c1)-c1ccccc1C1=NCCN12, the growth was 18.2% (inactive).
Cc1ccc(-c2csc3nc(C)c(CCCl)c(=O)n23)cc1 was tested, and the growth was 107% (inactive).
For CCN(CC)Cc1cc(Nc2ccnc3ccc(OC)cc23)ccc1O, the growth was 32.5% (inactive).
CCOC(=O)c1c(C)nc2c(c1N)CC(=O)N2CCc1ccccc1 was tested, and the growth was -3.38% (active).
